# Source: the supplement of paper PMC6555819
# Tests used:
# Test in all cases: PBM binding z-score (relative to random genomic background probes); higher = stronger binding; sequences stand for … in GC…GCGATTGACAGCGTAGAATGAAGG
# [1] = tested on: RARb homodimer (NR concentration 270 nM)
# Method in brief: (§1)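 Scanned fluorescence from custom Agilent 4×180K protein-binding microarrays was regression-normalized. Binding z-scores use random background probes as reference. Ligand-free nuclear receptor dimers were incubated on the arrays for 1 h and detected with antibodies against each partner (one per run).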
# [2] = tested on: RARg:RXRa (NR concentration 270 nM, RXRa partner concentration 90 nM)
# Method in brief: as §1
# [3] = tested on: RARg homodimer (NR concentration 270 nM)
# Method in brief: as §1
# [4] = tested on: RXRa DBDmut IVT, anti-RXR (DBD mutation: RXRa K156A/R161A, NR concentration 90 nM)
# Method in brief: as §1
# [5] = tested on: RXRa homodimer (NR concentration 180 nM)
# Method in brief: as §1
# [6] = tested on: THRa:RXRa (NR concentration 90 nM, RXRa partner concentration 90 nM)
# Method in brief: as §1
# [7] = tested on: THRa homodimer (NR concentration 90 nM)
# Method in brief: as §1
# [8] = tested on: VDR homodimer (NR concentration 270 nM)
# Method in brief: as §1
Sequence,PBM binding z-score [1],PBM binding z-score [2],PBM binding z-score [3],PBM binding z-score [4],PBM binding z-score [5],PBM binding z-score [6],PBM binding z-score [7],PBM binding z-score [8]
CCGACTGGGGCTAGGTTACCATAACGCACAGCCA,0.542,0.00576,0.24,-0.639,0.166,0.173,-0.0667,-0.608
GCGACTGGGGCATCAGCAGGTTACCATAACTTAA,0.856,0.955,0.455,-0.108,0.462,1.09,-0.0496,-0.398
ATCGAAAGGTAGACGAGGTGAGTATACACCGTTT,0.107,0.927,0.758,-0.531,0.582,2.01,0.239,-0.467
CTACCAAGGTGAACAAGGTCGTTAATTACTATTC,2.04,1.86,1.55,1.48,1.91,3.19,1.99,2.64
GCAGACAGGTGAAACGCAGGTAAATCAGGGTGGC,0.00843,0.816,-0.0582,-0.477,0.544,1.23,-0.537,-0.336
AGAACGAGGGCACGCAGAGTTGATAGCAGAGTAG,1.68,2.85,2.58,2.14,1.73,1.94,0.33,1.86
CGAACTAAGTCAGAACAGGACAGTGAAGGATGAT,0.68,0.103,0.431,0.106,0.167,1.14,-0.281,-0.107
